Source: PubChem BioAssay
CHX counter – Cycloheximide Counterscreen for Small Molecule Inhibitors of Shiga Toxin | max response, % | 300,000 compounds, 12% hits | cell reporter, cycloheximide protein synthesis inhibition counterscreen; in the data active means max response mostly above about 13%, no sharp cut-off; inactive means mostly below about 14%; further: read at 38.3 µM for the half of the compounds with a filed dose
Shiga toxin inh – A qHTS for Small Molecule Inhibitors of Shiga Toxin; 290,000 compounds, 9.2% hits; AID 2315, 2010; Vero cells, Shiga toxin protein synthesis inhibition reporter; inhibition, % at 38.7 µM; in the data active means inhibition mostly above about 28%, no sharp cut-off; inactive means mostly below about 43%
Giardia FBPA inh – qHTS Assay for Inhibitors of Fructose-1,6-bisphosphate Aldolase from Giardia Lamblia | AID 2451, 2010 | A8B2U2 | purified Giardia FBPA | Potency, µM (doses to about 59.6 µM), most hits filed as inhibitors | 290,000 compounds, 0.71% hits; further: nearly all actives have a fitted effect of over 55% in size
Target sequence (A8B2U2 whole entry, looked up): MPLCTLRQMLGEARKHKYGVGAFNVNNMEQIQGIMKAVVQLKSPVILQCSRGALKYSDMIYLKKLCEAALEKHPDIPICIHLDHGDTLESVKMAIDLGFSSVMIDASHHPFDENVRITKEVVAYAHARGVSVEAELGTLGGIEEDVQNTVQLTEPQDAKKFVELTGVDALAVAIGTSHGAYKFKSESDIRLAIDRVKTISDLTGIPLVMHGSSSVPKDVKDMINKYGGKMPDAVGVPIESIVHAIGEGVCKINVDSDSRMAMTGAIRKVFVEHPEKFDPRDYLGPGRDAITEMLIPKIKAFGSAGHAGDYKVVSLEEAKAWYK
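40 nM FBPA preincubated 10 min at RT with compound (up to 57.5 uM final), then substrate plus GAPDH/TPI/NAD/arsenate coupling and diaphorase/resazurin added. Fluorescence read after 20 min at RT, 525/598 nm.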
LmPK inhibitor – qHTS Assay for Inhibitors of Leishmania Mexicana Pyruvate Kinase (LmPK); Potency, µM (top dose mostly 57.5 µM), actives largely listed as inhibitors; 290,000 compounds, 0.37% hits; Q27686; purified LmPK, Kinase-Glo ATP luminescence, 1 h
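Pyruvate kinase activity monitored as ATP production (luciferase luminescence). Conditions: 0.1 nM enzyme, 0.5 mM PEP, 0.1 mM ADP, 1 h, RT; normalized against uninhibited and no-enzyme wells.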
Tb PYK inh – qHTS of Trypanosoma Brucei Inhibitors; Potency, µM (top dose mostly 76.8 µM), most hits filed as inhibitors; 410,000 compounds, 0.12% hits; TbPYK enzyme, Kinase-Glo Plus ATP luminescence, 45 min; AID 624173, 2012; further: nearly all actives have a fitted effect of over 50% in size
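Luminescence from Kinase-Glo Plus, added after a 45-minute room-temperature reaction, served as the end-point read-out. The enzyme and substrate were preincubated with compound before ADP (130 uM final) initiated turnover. Concentration-effect curves came from normalized qHTS data.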
RE007 growth inh – qHTS Assay for Inhibitors of the HIV-1 protein Vpr; S. pombe RE007 Vpr strain, BacTiter-Glo ATP luminescence, 24 h; Potency, µM (doses to about 92.2 µM), usual class: inhibitors; 360,000 compounds, 0.21% hits; AID 651644, 2012; active means well fitted falling curve with a large enough effect; inconclusive means small, poorly fitted or top-dose-only effect; inactive means no such curve, though single readings can be large or run the other way; further: nearly all actives have a fitted effect of over 50% in size
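Fission yeast strain RE007, carrying one chromosomally integrated HIV-1 vpr copy, was seeded at OD 0.01 in PMG+AL medium with 23 nL pinned compound. After 24 h at 30 °C and 99% humidity, viability was read by BacTiter-Glo luminescence.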
Hits are given with their value; . = inactive; ? = inconclusive; / = no result shown; + = active, no number; [ ] = remark or other dose. Many of the other results were omitted from the sample, so hits are more common in it than they were. Unless noted, the call rests on the fitted dose curve; in most records, active means well fitted curve in the direction sought with a large enough effect; inconclusive means small, poorly fitted or top-dose-only effect, or another doubt; inactive means no such curve, though single readings can be large; an effect the other way counts as inactive or inconclusive.

SMILES	CHX counter	Shiga toxin inh	Giardia FBPA inh	LmPK inhibitor	Tb PYK inh	RE007 growth inh
Cc1ccc2oc(=O)c3cc(C(=O)N4CCN(c5ccccc5F)CC4)sc3c2c1	/	/	/	/	.	/
Cc1nc(C)c(-c2csc(Nc3ccc(C(=O)O)c(O)c3)n2)s1	.	.	.	.	.	.
Cc1onc(-c2ccccc2)c1C(=O)NCCN1CCOCC1	.	.	.	.	.	.
O=C(CC1CCCCC1)NCc1ccc(Cl)cc1	27	/	.	.	.	.
O=C(Nc1ccc2nc(SCC(=O)N3CCOCC3)sc2c1)c1cccc(Cl)c1	/	/	/	/	.	/
Cc1ccc(Cl)cc1NC(=O)Cn1cc2c(n1)CCCCC2	/	/	/	/	.	/
CC1CCCN(c2ncnc3c2cnn3-c2ccc(F)cc2)C1 (centres undefined)	/	/	/	/	.	/
Cc1ccccc1C(=O)NC(=S)N(C)C1CCCCC1	26	31	?	.	.	.
O=C(NCCC(=O)N1CCN(c2ccccn2)CC1)c1ccc([N+](=O)[O-])cc1	/	/	/	/	.	.
COc1cccc(-c2nc(CS(=O)CC(=O)N3CCN(c4cccc(C(F)(F)F)c4)CC3)c(C)o2)c1 (centres undefined)	/	/	/	/	.	/
O=C1OC2(CCCCC2)CC2=C1C1O[C@](CCCCN3C(=O)c4ccccc4C3=O)(Cc3ccccc31)O2	.	.	.[12.9 µM]	.[11.5 µM]	/	/
Cc1ccc(OCC(=O)Nc2ccc(F)cc2)cc1	47	40	.	.	.	.
Cc1ccccc1CSc1nnc2[nH]c(=O)cc(C)n12	/	/	/	/	.	/
CCOC(=O)Cn1ccc(NC(=O)c2ccc(F)cc2)n1	.	.	.	.	.	.
O=c1[nH]cnc2nn(-c3ccccc3)nc12	.	84	.	.	.	.
N#C/C(=C\c1ccccc1O)C(=O)Nc1cccnc1	46	57	.	?	.	.
COC(=O)c1ccccc1-c1ccc(C=O)o1	.	.	.	.	.	.
NC(=O)c1ccccc1NC(=O)CCCc1ccccc1	20	/	.	.	.	.
CCCCNC(=O)c1ccc(NC(=O)C2CCCO2)cc1 (centres undefined)	10.8	.	.	.	.	.
COc1ccccc1-c1ccc(SCc2ccc(F)cc2)nn1	39.4	64.5	.	.	.	.
COc1ccc(S(=O)(=O)c2c(Nc3ccc(C)cc3)sc(C(=O)c3ccc4c(c3)OCO4)c2N)cc1	/	/	/	/	.	/
COc1ccc(C(=O)COc2ccc(C)cc2NC(C)=O)cc1	48.7	96.4	.	.	.	.
Cc1ccc2nc(-c3ccc(S(=O)(=O)N4CCCCC4)cc3)cn2c1	25	66	.	.	.	.
CCOc1ccc2nc(SC3CC(=O)N(c4ccc(C)cc4)C3=O)sc2c1 (centres undefined)	.	.	.	.	.	.
O=C(O)c1ccc(N/N=C/c2ccc(-c3cccc(Cl)c3)o2)cc1	60.1	82.5	.	.	.	?
SMILES	CHX counter	Shiga toxin inh	Giardia FBPA inh	LmPK inhibitor	Tb PYK inh	RE007 growth inh
COC(=O)[C@H](C)NC(=O)C/C=C\[C@@H](C)[C@H]1C=C[C@H](O)[C@@H](CO)O1	/	/	.[12.9 µM]	/	/	/
Cc1ccc(C(=O)NC(=S)NNC(=O)c2ccccc2O)cc1	19.4	54.1	?	.	.	.
O=C(Nc1ccccn1)Nc1cccs1	36	38	.	.	.	.
O=C1CCC/C1=C/Nc1ccc(Cl)cc1	30.5	71.7	.	.	.	.
CCc1c(C)sc2c1CCN(C(=O)Nc1ccc(F)c(Cl)c1)C2c1ccc(F)cc1 (centres undefined)	/	/	/	/	.	/
Clc1ccc(N2CCN(c3cnc4ccccc4n3)CC2)cc1	19	49	.	.	.	.
CN(Cc1nc(-c2cccs2)no1)CC1COCCO1 (centres undefined)	33	61	.	.	.	.
CC(=O)Nc1ccc(NC(=S)NC(=O)c2oc3ccccc3c2C)cc1	.	.	.	.	.	/
CCc1ccc(OCc2ccc(C(=O)NCc3ccccn3)o2)cc1	31.5	.	.	.	.	.
COCCCNC(=S)Nc1ccc(C)cc1	.	.	.	.	.	.
Cc1nc2scc(-c3ccccc3)c2c(=O)n1N	.	.	.	.	.	.
Cc1cc2ccccc2n1-c1ccc(C(=O)N2CCC(C(=O)NCc3ccc(F)cc3)CC2)s1	/	/	/	/	.	/
COc1ccc(CN(C)c2ccc(-c3nc(-c4ccccc4)no3)cc2[N+](=O)[O-])cc1	/	/	/	/	.	/
Cc1cc(N/N=C/c2ccccc2Br)nc2ccccc12	42	75	.	.	.	.
